From PubChem BioAssay (Tox21)
Records with an inconclusive call do not appear. Active and inactive are the calls of the source. Calls follow the shape of the dose curve; as a rule, active = well fitted curve in the direction sought with a large enough effect in the repeat runs; inconclusive = weak or mixed curves; inactive = no such curve, though single readings can be large; an effect the other way counts as inactive or inconclusive.

Key:
[1] = A CellTox Green Cytotoxicity Assay to monitor cytotoxicity in HEK293 cells - 40 hour (AID 1224871); also: nearly all actives have a fitted effect of over 45% in size; also: potency is read from the fitted curve at half-maximal effect
Procedure, shortened: (§1)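 Fluorescence from a DNA-binding dye excluded by viable cells was measured repeatedly in the same HEK293 wells (600 cells/well) during continuous compound exposure at 37 C. Each assay gives one read point: 0, 8, 16, 24, 32 or 40 h.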

[2] = qHTS RealTime-Glo MT Cell Viability Assay in HEK293 cells - 16 hour (AID 1224872); also: nearly all actives have a fitted effect of over 50% in size; also: potency is read from the fitted curve at half-maximal effect
Procedure, shortened: (§2)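 HEK293 cells were seeded at 600 cells/well together with NanoLuc luciferase and cell-permeant prosubstrate, preincubated 5 h at 37 C/5% CO2, then given compound in DMSO by pintool. Luminescence from viable-cell prosubstrate reduction was read repeatedly over 40 h.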

[3] = qHTS RealTime-Glo MT Cell Viability Assay in HepG2 cells - 8 hour (AID 1224873); also: nearly all actives have a fitted effect of over 55% in size; also: potency is read from the fitted curve at half-maximal effect
Procedure, shortened: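 HepG2 cells mixed with RealTime-Glo MT reagents (NanoLuc plus cell-permeant prosubstrate) were seeded at 600 cells/well, incubated 5 h at 37 C/5% CO2, then pinned with compounds in DMSO; nonlytic luminescence tracked viability during 40 h treatment.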

[4] = A CellTox Green Cytotoxicity Assay to monitor cytotoxicity in HEK293 cells - 24 hour (AID 1224875); also: nearly all actives have a fitted effect of over 45% in size; also: potency is read from the fitted curve at half-maximal effect
Procedure, shortened: as §1

[5] = qHTS RealTime-Glo MT Cell Viability Assay in HepG2 cells - 32 hour (AID 1224877); also: nearly all actives have a fitted effect of over 55% in size; also: potency is read from the fitted curve at half-maximal effect
Procedure, shortened: (§3)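 HepG2 cells were seeded at 600 cells/well together with NanoLuc luciferase and a cell-permeant prosubstrate, preincubated 5 h at 37 C/5% CO2, then pin-dosed with compounds in DMSO. Nonlytic luminescence from viable cells was read at each time point.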

[6] = A CellTox Green Cytotoxicity Assay to monitor cytotoxicity in HepG2 cells - 24 hour (AID 1224878); also: nearly all actives have a fitted effect of over 45% in size; also: potency is read from the fitted curve at half-maximal effect
Procedure, shortened: (§4)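 Real-time cytotoxicity: fluorescence of a cell-impermeant cyanine dye binding DNA of dead HepG2 cells, measured repeatedly (0–40 h) during compound exposure at 37 C. Cells seeded 600/well with reagent, dosed after 5 h.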

[7] = A CellTox Green Cytotoxicity Assay to monitor cytotoxicity in HepG2 cells - 40 hour (AID 1224879); also: nearly all actives have a fitted effect of over 40% in size; also: potency is read from the fitted curve at half-maximal effect
Procedure, shortened: as §4

[8] = qHTS RealTime-Glo MT Cell Viability Assay in HEK293 cells - 0 hour (AID 1224880); also: nearly all actives have a fitted effect of over 45% in size; also: potency is read from the fitted curve at half-maximal effect
Procedure, shortened: (§5)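 Luminescence, which tracks viable cell number through reduction of the prosubstrate to a NanoLuc substrate, was read over continuous 37 C culture. Cells (600/well) were premixed with reagent and rested 5 h before 23 nL of compound in DMSO was pinned.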

[9] = A CellTox Green Cytotoxicity Assay to monitor cytotoxicity in HEK293 cells - 32 hour (AID 1224881); also: nearly all actives have a fitted effect of over 40% in size; also: potency is read from the fitted curve at half-maximal effect
Procedure, shortened: as §1

[10] = A CellTox Green Cytotoxicity Assay to monitor cytotoxicity in HepG2 cells - 0 hour (AID 1224882); also: nearly all actives have a fitted effect of over 35% in size
Procedure, shortened: as §4

[11] = A CellTox Green Cytotoxicity Assay to monitor cytotoxicity in HepG2 cells - 32 hour (AID 1224883); also: nearly all actives have a fitted effect of over 50% in size; also: potency is read from the fitted curve at half-maximal effect
Procedure, shortened: as §4

[12] = A CellTox Green Cytotoxicity Assay to monitor cytotoxicity in HEK293 cells - 8 hour (AID 1224884); also: nearly all actives have a fitted effect of over 35% in size; also: potency is read from the fitted curve at half-maximal effect
Procedure, shortened: as §1

[13] = qHTS RealTime-Glo MT Cell Viability Assay in HepG2 cells - 16 hour (AID 1224885); also: nearly all actives have a fitted effect of over 50% in size; also: potency is read from the fitted curve at half-maximal effect
Procedure, shortened: as §3

[14] = qHTS RealTime-Glo MT Cell Viability Assay in HEK293 cells - 24 hour (AID 1224886); also: nearly all actives have a fitted effect of over 50% in size; also: potency is read from the fitted curve at half-maximal effect
Procedure, shortened: as §2

[15] = qHTS RealTime-Glo MT Cell Viability Assay in HEK293 cells - 8 hour (AID 1224887); also: nearly all actives have a fitted effect of over 50% in size; also: potency is read from the fitted curve at half-maximal effect
Procedure, shortened: as §5

[16] = A CellTox Green Cytotoxicity Assay to monitor cytotoxicity in HEK293 cells - 16 hour (AID 1224888); also: nearly all actives have a fitted effect of over 35% in size; also: potency is read from the fitted curve at half-maximal effect
Procedure, shortened: as §1

[17] = qHTS RealTime-Glo MT Cell Viability Assay in HepG2 cells - 0 hour (AID 1224889); also: nearly all actives have a fitted effect of over 50% in size; also: potency is read from the fitted curve at half-maximal effect
Procedure, shortened: as §3

[18] = A CellTox Green Cytotoxicity Assay to monitor cytotoxicity in HepG2 cells - 8 hour (AID 1224890); also: nearly all actives have a fitted effect of over 45% in size; also: potency is read from the fitted curve at half-maximal effect
Procedure, shortened: as §4

[19] = A CellTox Green Cytotoxicity Assay to monitor cytotoxicity in HepG2 cells - 16 hour (AID 1224876); also: nearly all actives have a fitted effect of over 45% in size; also: potency is read from the fitted curve at half-maximal effect
Procedure, shortened: as §4

[20] = qHTS RealTime-Glo MT Cell Viability Assay in HEK293 cells - 40 hour (AID 1224874); details: RealTime-Glo luminescence; max response: stronger effect = lower value; also: nearly all actives have a fitted effect of over 50% in size; also: potency is read from the fitted curve at half-maximal effect
Procedure, shortened: as §5
% is scaled to controls: 0 for no effect and ±100 for the full control effect.

O=C(N[C@H]1N=C(c2ccccc2F)c2cccc3c2N(CC3)C1=O)c1cc2ccccc2[nH]1
inactive: Potency [1] | Potency [2] | Potency [3] | Potency [4] | Potency [5] | Potency [6] | Potency [7] | Potency [8] | Potency [9] | Potency [10] | Potency [11] | Potency [12] | Potency [13] | Potency [14] | Potency [15] | Potency [16] | Potency [17] | Potency [18]

CN
inactive: Potency [1] | Potency [2] | Potency [3] | Potency [4] | Potency [19] | Potency [6] | Potency [8] | Potency [9] | Potency [10] | Potency [11] | Potency [12] | Potency [13] | Potency [14] | Potency [15] | Potency [16] | Potency [17] | Potency [18]

CCCCn1cc[n+](C)c1.[Cl][Fe-]([Cl])([Cl])[Cl]
inactive: Potency [1] | Potency [2] | max response [20] 2.18% | Potency [4] | Potency [19] | Potency [5] | Potency [6] | Potency [7] | Potency [8] | Potency [9] | Potency [10] | Potency [11] | Potency [12] | Potency [13] | Potency [14] | Potency [15] | Potency [16] | Potency [17] | Potency [18]

CC#C[C@]1(O)CC[C@H]2[C@@H]3C[C@H](C)C4=CC(=O)CC[C@]4(C)[C@H]3CC[C@@]21C
active: Potency [17] 2.68 µM
inactive: Potency [1] | Potency [2] | Potency [3] | Potency [4] | Potency [19] | Potency [5] | Potency [6] | Potency [9] | Potency [10] | Potency [11] | Potency [12] | Potency [13] | Potency [15] | Potency [16] | Potency [18]

[Cl-].[Cl-].[Sn+2]
inactive: Potency [1] | Potency [2] | Potency [3] | Potency [4] | Potency [19] | Potency [5] | Potency [6] | Potency [8] | Potency [9] | Potency [10] | Potency [11] | Potency [12] | Potency [13] | Potency [14] | Potency [15] | Potency [16] | Potency [17] | Potency [18]

CSC(C)(C)/C=N/O
inactive: Potency [1] | Potency [2] | max response [20] 2.63% | Potency [4] | Potency [19] | Potency [5] | Potency [6] | Potency [7] | Potency [8] | Potency [9] | Potency [10] | Potency [11] | Potency [12] | Potency [13] | Potency [14] | Potency [15] | Potency [16] | Potency [17] | Potency [18]

CCCCN(CCCC)C(=S)[S-].CCCCN(CCCC)C(=S)[S-].[Ni+2]
inactive: Potency [1] | Potency [2] | max response [20] -23% | Potency [4] | Potency [19] | Potency [5] | Potency [6] | Potency [7] | Potency [8] | Potency [9] | Potency [10] | Potency [11] | Potency [12] | Potency [13] | Potency [14] | Potency [15] | Potency [16] | Potency [17] | Potency [18]

CC[C@H](C)[C@H]1O[C@]2(C=C[C@@H]1C)C[C@@H]1C[C@@H](C/C=C(\C)[C@@H](O[C@H]3C[C@H](OC)[C@@H](O[C@H]4C[C@H](OC)[C@@H](NC)[C@H](C)O4)[C@H](C)O3)[C@@H](C)/C=C/C=C3\CO[C@@H]4[C@H](O)C(C)=C[C@@H](C(=O)O1)[C@]34O)O2
inactive: Potency [8] | Potency [10] | Potency [17]
active: Potency [1] 11 µM | Potency [2] 6.92 µM | Potency [3] 15.5 µM | Potency [4] 13.8 µM | Potency [19] 15.5 µM | Potency [5] 9.77 µM | Potency [6] 11 µM | Potency [9] 12.3 µM | Potency [11] 11 µM | Potency [12] 13.8 µM | Potency [13] 12.3 µM | Potency [14] 5.49 µM | Potency [15] 8.71 µM | Potency [16] 15.5 µM

Nc1cc(Cl)ccc1Cl
inactive: Potency [1] | Potency [2] | max response [20] 22.7% | Potency [4] | Potency [19] | Potency [5] | Potency [6] | Potency [7] | Potency [9] | Potency [10] | Potency [11] | Potency [12] | Potency [13] | Potency [14] | Potency [15] | Potency [16] | Potency [17] | Potency [18]

O=[N+]([O-])c1cccc2cccc([N+](=O)[O-])c12
inactive: Potency [1] | Potency [2] | max response [20] -12.3% | Potency [4] | Potency [19] | Potency [5] | Potency [6] | Potency [7] | Potency [9] | Potency [10] | Potency [11] | Potency [12] | Potency [13] | Potency [14] | Potency [15] | Potency [16] | Potency [17] | Potency [18]

CCN1CCC2(CC1)COc1cc3c(cc12)N(C(=O)c1ccc(-c2ccc(-c4nnc(C)o4)cc2C)cc1)CC3
inactive: Potency [10]
active: Potency [1] 40.3 µM | Potency [2] 18 µM | Potency [20] 11.3 µM | Potency [4] 50.7 µM | Potency [19] 50.7 µM | Potency [5] 45.2 µM | Potency [7] 45.2 µM | Potency [8] 25.4 µM | Potency [11] 45.2 µM | Potency [12] 50.7 µM | Potency [13] 45.2 µM | Potency [14] 12.7 µM | Potency [15] 20.2 µM | Potency [17] 20.2 µM | Potency [18] 50.7 µM

CCCCCCCc1ccc(O)cc1
active: Potency [1] 43.6 µM | Potency [2] 11 µM | Potency [4] 43.6 µM | Potency [19] 21.9 µM | Potency [6] 21.9 µM | Potency [7] 21.9 µM | Potency [9] 43.6 µM | Potency [11] 21.9 µM | Potency [14] 12.3 µM | Potency [15] 6.17 µM | Potency [16] 43.6 µM | Potency [18] 24.5 µM
inactive: Potency [8] | Potency [10] | Potency [13] | Potency [17]

Brc1ccc(Oc2ccc(Br)cc2Br)c(Br)c1
active: Potency [20] 49 µM | Potency [14] 49 µM
inactive: Potency [1] | Potency [3] | Potency [4] | Potency [19] | Potency [6] | Potency [8] | Potency [9] | Potency [10] | Potency [11] | Potency [12] | Potency [13] | Potency [16] | Potency [17] | Potency [18]
